Results as given in the supplement of paper PMC12636033.
± gives the standard deviation of the averaged measurements. Whole data set: some 33,000 sequences, median “E-score (rank enrichment, -0.5 to 0.5)” near -0.0043, cut for the highest 2% near 0.24. This excerpt belongs to a sample that is enriched for the highest values.

What follows are sequences tested on 2Sp-muMax20 (muMax20 with two 2,6-bis(methyl)pyridine Cys staples) (assay: PBM 8-mer E-score (E-score (rank enrichment, -0.5 to 0.5)); higher = stronger preferential binding).
Method: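 Protein binding microarray (universal PBM chip covering all 10-mers in fixed probe flanks) with chemically synthesized human Max(13-93) bHLH-LZ analogs (not full-length Max) bearing noncanonical residues (hArg, Tha, Aib, Nle at 65) and aromatic Cys staples. Read-out per 8-mer (and its reverse complement): E-score (rank-based enrichment, -0.5 to 0.5) and Z-score of median probe intensity.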

Row | Sequence | PBM 8-mer E-score
1 | CGGAGTTA | -0.187 ± 0.057
2 | CGTTTCAA | -0.171 ± 0.036
3 | AATTTATA | 0.27046 ± 0.00013
4 | AGATTGGG | 0.236 ± 0.005
5 | GCTTAGCA | 0.039 ± 0.11
6 | CCATCGGG | -0.247 ± 0.14
7 | AAGGCCTA | 0.00342 ± 0.048
8 | CCCCACAG | -0.0544 ± 0.039
9 | CCGGATCA | -0.0752 ± 0.094
10 | AACATAAT | 0.285 ± 0.053
11 | CATTTAAA | 0.239 ± 0.026
12 | ACCCACCC | 0.424 ± 0.043
13 | AGTTCCAA | -0.0402 ± 0.057
14 | ACTAAATC | -0.0199 ± 0.085
15 | ACCACGTC | -0.0398 ± 0.011
16 | AAGCATGG | 0.221 ± 0.0031
17 | ACCGAAAA | -0.0179 ± 0.15
18 | TTCGGCAA | 0.0437 ± 0.12
19 | TACTACTA | 0.247 ± 0.058
20 | ACGTGTAC | 0.132 ± 0.017
21 | AAGATATC | 0.211 ± 0.14
22 | GGTAAACC | -0.203 ± 0.077
23 | ATCGGGAA | -0.0836 ± 0.067
24 | ACTCACTG | 0.0171 ± 0.1
25 | TACACTCA | 0.0543 ± 0.059

Row | Sequence | PBM 8-mer E-score
26 | ATAATAAT | 0.14 ± 0.084
27 | ATCCAAGA | -0.0976 ± 0.054
28 | GGAACATA | 0.0521 ± 0.044
29 | ATTTCGTC | 0.279 ± 0.019
30 | AGATAGCA | 0.137 ± 0.011
31 | GTATCAGA | -0.0699 ± 0.043
32 | CATGTTGC | 0.1 ± 0.094
33 | ACTGAATG | -0.0577 ± 0.048
34 | AGTGTACA | 0.138 ± 0.071
35 | CCATTTAC | 0.106 ± 0.12
36 | AAGGCATT | -0.0085 ± 0.05
37 | ACCGCGTG | 0.284 ± 0.038
38 | ACTACTAT | 0.146 ± 0.12
39 | GCATAGTA | 0.273 ± 0.032
40 | AATAGATT | 0.117 ± 0.049
41 | CCCTAAAG | 0.134 ± 0.057
42 | AATTGTAC | 0.22 ± 0.0078
43 | AAACTTAT | 0.203 ± 0.022
44 | ACAATAAC | 0.0634 ± 0.07
45 | ATCACGTG | 0.397 ± 0.047
46 | CACGCGTG | 0.376 ± 0.015
47 | AAACCCCA | 0.293 ± 0.022
48 | AGAGGCAG | -0.125 ± 0.069
49 | CGACCATC | -0.0509 ± 0.089
50 | AATATATT | 0.2823 ± 0.0018

Row | Sequence | PBM 8-mer E-score
51 | AATTCTAA | 0.133 ± 0.092
52 | AGTGTGTA | 0.0578 ± 0.047
53 | CACTCAAG | 0.0104 ± 0.039
54 | CTATTTCC | 0.26 ± 0.051
55 | AACATATA | 0.269 ± 0.036
56 | CATAAAAG | -0.0196 ± 0.1
57 | CTGATTCA | -0.006 ± 0.016
58 | CATAATGG | 0.153 ± 0.026
59 | AGGGCGAG | 0.00325 ± 0.014
60 | GTCCACCA | -0.0165 ± 0.0032
61 | ACAATTAT | 0.139 ± 0.091
62 | CTCATGTA | 0.0793 ± 0.033
63 | TCCACCCA | 0.00246 ± 0.039
64 | ACACTTCG | -0.0252 ± 0.098
65 | ACCTCCCC | 0.0632 ± 0.019
66 | TCACGTGA | 0.438 ± 0.0011
67 | CCCAGGTA | -0.0104 ± 0.052
68 | CCTATTAA | 0.154 ± 0.024
69 | CGTGTGTA | 0.239 ± 0.011
70 | CTAAATAC | 0.249 ± 0.037
71 | ACAGGCCC | -0.0606 ± 0.0054
72 | AAAAGTGG | 0.159 ± 0.0062
73 | GTGCGTTA | 0.00978 ± 0.021
74 | ATAATCAG | 0.304 ± 0.005
75 | TAGCCCCA | 0.324 ± 0.022

Row | Sequence | PBM 8-mer E-score
76 | ATCTACTA | 0.263 ± 0.086
77 | AATGGGTC | -0.00791 ± 0.0086
78 | CGAATGCA | 0.32 ± 0.04
79 | AATACAAA | 0.28 ± 0.018
80 | GCTCCGAC | -0.215 ± 0.035
81 | TAACGACA | 0.087 ± 0.0014
82 | ACCAGCAG | -0.0797 ± 0.013
83 | ATTCAGAC | -0.0466 ± 0.061
84 | ACATTCAG | 0.0112 ± 0.042
85 | ATTCGTCA | 0.0337 ± 0.012
86 | CAATAAAA | 0.294 ± 0.052
87 | GCCAGTCC | -0.152 ± 0.14
88 | CGCGTGCC | 0.0851 ± 0.061
89 | ACCGGTAG | -0.253 ± 0.036
90 | AAATCCCG | 0.1036 ± 0.0009
91 | ATGATGTA | 0.131 ± 0.049
92 | GATAGCAC | 0.151 ± 0.043
93 | AAATATAC | 0.087005 ± 2.1e-05
94 | TGTATGAA | 0.0767 ± 0.054
95 | ATTTAAAG | 0.0431 ± 0.059
96 | ATCTTAAT | 0.165 ± 0.044
97 | AAACTGTA | 0.00471 ± 0.023
98 | CCATCATA | 0.153 ± 0.082
99 | CGAAGAAA | 0.223 ± 0.059
100 | ACCTCGGA | -0.233 ± 0.0065

Row | Sequence | PBM 8-mer E-score
101 | ACATCATC | 0.047 ± 0.02
102 | CCTTCTCC | -0.1487 ± 0.00034
103 | ACGTTATG | 0.284 ± 0.0056
104 | ATTATAAA | 0.263 ± 0.069
105 | CCCACCTC | -0.0411 ± 0.14
106 | ATGATACC | 0.11 ± 0.016
107 | CCATCTTA | -0.102 ± 0.052
108 | TAAATGCA | 0.238 ± 0.1
109 | GGGCAAAC | -0.0742 ± 0.046
110 | GCCCACAC | 0.076 ± 0.018
111 | ACATACGC | 0.0353 ± 0.028
112 | CGCGTCTC | 0.157 ± 0.072
113 | CTCAACTC | 0.0172 ± 0.017
114 | GTGTATAA | 0.103 ± 0.024
115 | ACTTAATA | 0.156 ± 0.042
116 | CTTTTCAC | 0.287 ± 0.021
117 | AACTACAG | -0.122 ± 0.011
118 | CCATTATA | 0.257 ± 0.045
119 | ATAATACC | 0.209 ± 0.033
120 | ATCACGGA | -0.0223 ± 0.047
121 | AGACTTAG | -0.023 ± 0.017
122 | ACCGTGGC | -0.207 ± 0.036
123 | GGTTGGCA | -0.0827 ± 0.032
124 | CAACGCCG | -0.168 ± 0.12
125 | ATATATCG | 0.0892 ± 0.031

Row | Sequence | PBM 8-mer E-score
126 | ACAAGCTC | -0.194 ± 0.011
127 | AATTATTG | 0.196 ± 0.015
128 | CTGGGGAA | -0.125 ± 0.026
129 | AAGGCGCC | 0.175 ± 0.087
130 | GGGTAAAA | 0.146 ± 0.043
131 | AAAGCTAT | 0.0921 ± 0.032
132 | GTATATAC | 0.0149 ± 0.075
133 | TGATTGCA | 0.286 ± 0.081
134 | GGAGCAAA | 0.0658 ± 0.024
135 | CATTCTAA | 0.00098 ± 0.075
136 | ACGTTAAG | 0.137 ± 0.027
137 | GGCGTGCA | 0.11 ± 0.047
138 | GACAGATC | 0.0282 ± 0.0066
139 | ACATTATG | 0.147 ± 0.1
140 | CGTTTATC | -0.0397 ± 0.011
141 | ATGGGGCG | 0.25 ± 0.0057
142 | AACATAAA | 0.164 ± 0.097
143 | CCCTCGCA | 0.109 ± 0.031
144 | AAGAGCCT | 0.00281 ± 0.074
145 | AGACATAG | 0.0229 ± 0.087
146 | ACCAAAGC | 0.0731 ± 0.02
147 | CTCTCAAA | -0.015 ± 0.005
148 | ACACCGCT | -0.116 ± 0.068
149 | CAATGTAC | 0.00633 ± 0.095
150 | GACTAGAA | 0.177 ± 0.023

Row | Sequence | PBM 8-mer E-score
151 | AACATGCT | 0.126 ± 0.0074
152 | ACCCACCA | 0.178 ± 0.043
153 | AACTACTA | 0.144 ± 0.025
154 | AGTAGGGA | 0.0183 ± 0.02
155 | AACAAGTT | 0.0512 ± 0.042
156 | CTTGCTAA | -0.0836 ± 0.038
157 | ACCGCGTA | -0.0143 ± 0.044
158 | AACCATTA | 0.293 ± 0.0072
159 | ACCACTTC | 0.0215 ± 0.0022
160 | ACCTGTGC | -0.0312 ± 0.029
161 | ACCATGCT | 0.211 ± 0.0076
162 | CATATTAA | 0.247 ± 0.019
163 | GTCCTGCA | -0.0516 ± 0.027
164 | ACCTCGTC | -0.0184 ± 0.011
165 | CATGATAA | 0.267 ± 0.065
166 | CTGCTCGC | -0.104 ± 0.0046
167 | AATGGCAA | 0.00112 ± 0.089
168 | CACGATAA | 0.0394 ± 0.0045
169 | ATGGGGCA | 0.11 ± 0.12
170 | CAGAAAAC | 0.0606 ± 0.042
171 | GTAATTGA | 0.0816 ± 0.034
172 | ACCCCGGC | -0.00709 ± 0.083
